Experimental data taken from the supplement of paper PMC11732987, “Enantioselective OTUD7B fragment discovery through chemoproteomics screening and high-throughput optimisation” (Communications Chemistry, 2025).

Tests used:
Experiment in all cases: log2 ratio of Biotin-Ahx-Ub-VS probe labelling (fragment/DMSO); higher = less target engagement (more negative = stronger competition), active = hit call of the paper (q ≤ 0.05, log2 ratio ≤ -1)
Details in all cases: compound concentration: 200 uM; treatment time: 3 h
USP42 = target: T1, USP42 (UniProt Q9H9J4)
T1 sequence (whole entry): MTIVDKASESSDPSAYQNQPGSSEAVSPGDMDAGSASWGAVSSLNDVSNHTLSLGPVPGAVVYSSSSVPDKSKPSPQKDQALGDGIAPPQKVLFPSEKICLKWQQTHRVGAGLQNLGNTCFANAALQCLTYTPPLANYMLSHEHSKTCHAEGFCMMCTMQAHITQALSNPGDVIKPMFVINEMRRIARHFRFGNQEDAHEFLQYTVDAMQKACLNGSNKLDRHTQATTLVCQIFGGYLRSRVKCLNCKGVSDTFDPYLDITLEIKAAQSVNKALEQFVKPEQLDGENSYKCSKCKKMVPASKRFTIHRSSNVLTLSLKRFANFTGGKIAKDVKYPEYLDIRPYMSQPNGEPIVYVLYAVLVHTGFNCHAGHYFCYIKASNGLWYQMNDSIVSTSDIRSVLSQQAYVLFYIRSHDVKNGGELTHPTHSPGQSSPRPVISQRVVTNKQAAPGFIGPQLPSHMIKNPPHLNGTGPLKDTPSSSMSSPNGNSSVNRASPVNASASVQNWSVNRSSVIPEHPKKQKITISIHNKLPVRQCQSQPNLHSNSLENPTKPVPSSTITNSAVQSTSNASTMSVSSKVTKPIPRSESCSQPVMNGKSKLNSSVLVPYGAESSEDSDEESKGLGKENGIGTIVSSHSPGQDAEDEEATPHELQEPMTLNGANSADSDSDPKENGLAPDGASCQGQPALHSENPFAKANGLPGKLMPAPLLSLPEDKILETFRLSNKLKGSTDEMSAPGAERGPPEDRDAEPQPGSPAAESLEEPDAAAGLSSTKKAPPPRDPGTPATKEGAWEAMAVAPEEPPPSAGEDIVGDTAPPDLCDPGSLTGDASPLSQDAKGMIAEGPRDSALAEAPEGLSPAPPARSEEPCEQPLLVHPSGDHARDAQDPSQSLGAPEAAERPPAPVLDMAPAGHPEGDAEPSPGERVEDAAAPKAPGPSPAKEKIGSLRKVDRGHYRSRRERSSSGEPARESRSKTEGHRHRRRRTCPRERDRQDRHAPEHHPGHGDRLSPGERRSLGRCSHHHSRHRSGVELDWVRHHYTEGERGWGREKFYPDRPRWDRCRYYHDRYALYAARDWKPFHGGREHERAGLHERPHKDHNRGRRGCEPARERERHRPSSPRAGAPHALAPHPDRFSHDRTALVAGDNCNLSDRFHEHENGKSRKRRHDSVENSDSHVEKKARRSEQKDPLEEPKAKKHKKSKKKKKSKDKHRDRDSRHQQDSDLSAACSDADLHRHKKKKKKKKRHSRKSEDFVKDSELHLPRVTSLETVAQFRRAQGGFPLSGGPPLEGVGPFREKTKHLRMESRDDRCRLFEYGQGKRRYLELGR
Procedure, shortened: (§1)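 Each value is an average log2 ratio of fragment to vehicle, tested by unpaired t-test. The underlying Spectronaut label-free quantities were global-median-normalised, and only proteins with ≥2 unique peptides were included. Triplicate HEK293T lysate samples (495 µg) were exposed to fragment at 200 µM or vehicle for 3 h, then to Biotin-Ahx-Ub-VS at 0.5 µM final for 1 h, before NeutrAvidin enrichment of labelled DUBs, LysC and trypsin digestion, and diaPASEF LC-MS/MS.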

USP46 = USP46 (UniProt P62068)
USP46, sequence (P62068 whole entry): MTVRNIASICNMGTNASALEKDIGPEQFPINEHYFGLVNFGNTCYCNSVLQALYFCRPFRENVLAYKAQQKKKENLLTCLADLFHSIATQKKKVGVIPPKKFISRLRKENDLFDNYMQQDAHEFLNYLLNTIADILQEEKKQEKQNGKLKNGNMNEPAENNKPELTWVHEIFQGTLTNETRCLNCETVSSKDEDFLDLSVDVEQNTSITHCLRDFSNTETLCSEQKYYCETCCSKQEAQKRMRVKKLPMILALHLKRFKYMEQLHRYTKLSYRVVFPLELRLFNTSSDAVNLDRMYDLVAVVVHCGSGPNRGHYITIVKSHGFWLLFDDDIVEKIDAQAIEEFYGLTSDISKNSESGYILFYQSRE
Procedure, shortened: as §1

USP47 = target: T2, USP47 (UniProt Q96K76)
T2 sequence (whole entry): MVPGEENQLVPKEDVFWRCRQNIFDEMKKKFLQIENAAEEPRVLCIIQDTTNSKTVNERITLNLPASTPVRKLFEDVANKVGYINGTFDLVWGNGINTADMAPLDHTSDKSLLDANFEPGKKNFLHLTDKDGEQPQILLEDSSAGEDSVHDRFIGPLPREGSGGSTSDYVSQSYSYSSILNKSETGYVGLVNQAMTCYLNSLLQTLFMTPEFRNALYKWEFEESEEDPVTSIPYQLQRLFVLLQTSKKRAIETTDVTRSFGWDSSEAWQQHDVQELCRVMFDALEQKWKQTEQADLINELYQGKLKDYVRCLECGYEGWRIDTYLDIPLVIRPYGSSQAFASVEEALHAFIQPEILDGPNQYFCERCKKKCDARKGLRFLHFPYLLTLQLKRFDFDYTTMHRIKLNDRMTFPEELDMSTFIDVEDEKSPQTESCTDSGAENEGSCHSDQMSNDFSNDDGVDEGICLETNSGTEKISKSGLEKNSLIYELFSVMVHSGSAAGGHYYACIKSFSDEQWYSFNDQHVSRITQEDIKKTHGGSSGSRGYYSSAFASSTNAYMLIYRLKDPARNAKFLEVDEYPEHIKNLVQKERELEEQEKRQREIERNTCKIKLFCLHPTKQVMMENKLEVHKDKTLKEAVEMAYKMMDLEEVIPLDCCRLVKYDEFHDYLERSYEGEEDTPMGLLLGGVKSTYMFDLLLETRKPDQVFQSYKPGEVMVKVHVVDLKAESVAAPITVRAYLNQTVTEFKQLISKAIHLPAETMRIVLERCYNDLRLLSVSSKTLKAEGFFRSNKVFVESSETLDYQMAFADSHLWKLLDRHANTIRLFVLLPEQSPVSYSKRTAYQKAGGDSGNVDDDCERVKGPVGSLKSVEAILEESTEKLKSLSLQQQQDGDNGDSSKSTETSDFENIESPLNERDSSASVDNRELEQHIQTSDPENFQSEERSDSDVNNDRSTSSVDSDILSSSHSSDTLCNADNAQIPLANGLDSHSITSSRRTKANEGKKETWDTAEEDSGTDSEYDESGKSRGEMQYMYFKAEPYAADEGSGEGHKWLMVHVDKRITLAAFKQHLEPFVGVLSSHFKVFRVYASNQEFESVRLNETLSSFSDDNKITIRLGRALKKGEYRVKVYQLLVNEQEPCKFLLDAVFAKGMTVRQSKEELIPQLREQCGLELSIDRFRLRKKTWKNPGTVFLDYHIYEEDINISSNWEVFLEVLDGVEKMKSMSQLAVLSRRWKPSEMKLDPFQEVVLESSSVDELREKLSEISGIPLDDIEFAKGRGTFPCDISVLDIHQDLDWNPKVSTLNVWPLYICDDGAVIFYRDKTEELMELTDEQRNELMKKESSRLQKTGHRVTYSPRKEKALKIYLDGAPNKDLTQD
Procedure, shortened: as §1

USP48 = target: T3, USP48 (UniProt Q86UV5)
T3 sequence (whole entry): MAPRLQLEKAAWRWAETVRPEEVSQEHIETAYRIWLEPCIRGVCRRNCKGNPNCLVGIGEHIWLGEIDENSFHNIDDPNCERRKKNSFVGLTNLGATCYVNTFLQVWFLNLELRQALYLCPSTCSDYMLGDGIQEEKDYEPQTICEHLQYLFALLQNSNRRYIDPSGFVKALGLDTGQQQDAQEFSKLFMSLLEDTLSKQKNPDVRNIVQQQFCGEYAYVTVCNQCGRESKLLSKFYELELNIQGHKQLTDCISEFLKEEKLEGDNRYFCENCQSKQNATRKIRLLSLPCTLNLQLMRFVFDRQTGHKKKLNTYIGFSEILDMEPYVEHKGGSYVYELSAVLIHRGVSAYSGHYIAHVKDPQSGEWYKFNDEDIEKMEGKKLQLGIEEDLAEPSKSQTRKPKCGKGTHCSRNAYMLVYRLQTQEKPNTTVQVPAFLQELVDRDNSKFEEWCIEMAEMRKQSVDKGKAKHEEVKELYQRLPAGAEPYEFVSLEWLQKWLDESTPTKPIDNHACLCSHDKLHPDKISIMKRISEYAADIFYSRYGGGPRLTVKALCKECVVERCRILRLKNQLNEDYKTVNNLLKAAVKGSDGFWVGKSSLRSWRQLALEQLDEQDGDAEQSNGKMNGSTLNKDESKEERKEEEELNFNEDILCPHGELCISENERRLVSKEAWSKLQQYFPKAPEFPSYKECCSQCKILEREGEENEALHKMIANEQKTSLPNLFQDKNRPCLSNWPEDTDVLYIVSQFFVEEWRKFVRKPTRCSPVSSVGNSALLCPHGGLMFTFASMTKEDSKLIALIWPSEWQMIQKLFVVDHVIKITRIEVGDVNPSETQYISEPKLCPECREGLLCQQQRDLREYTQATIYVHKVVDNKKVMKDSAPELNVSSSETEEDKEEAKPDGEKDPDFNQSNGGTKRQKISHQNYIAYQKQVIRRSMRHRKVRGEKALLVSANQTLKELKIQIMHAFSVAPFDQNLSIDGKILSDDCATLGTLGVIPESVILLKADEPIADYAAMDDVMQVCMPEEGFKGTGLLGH
Procedure, shortened: as §1

USP5 = target: T4, USP5 (UniProt P45974)
T4 sequence (whole entry): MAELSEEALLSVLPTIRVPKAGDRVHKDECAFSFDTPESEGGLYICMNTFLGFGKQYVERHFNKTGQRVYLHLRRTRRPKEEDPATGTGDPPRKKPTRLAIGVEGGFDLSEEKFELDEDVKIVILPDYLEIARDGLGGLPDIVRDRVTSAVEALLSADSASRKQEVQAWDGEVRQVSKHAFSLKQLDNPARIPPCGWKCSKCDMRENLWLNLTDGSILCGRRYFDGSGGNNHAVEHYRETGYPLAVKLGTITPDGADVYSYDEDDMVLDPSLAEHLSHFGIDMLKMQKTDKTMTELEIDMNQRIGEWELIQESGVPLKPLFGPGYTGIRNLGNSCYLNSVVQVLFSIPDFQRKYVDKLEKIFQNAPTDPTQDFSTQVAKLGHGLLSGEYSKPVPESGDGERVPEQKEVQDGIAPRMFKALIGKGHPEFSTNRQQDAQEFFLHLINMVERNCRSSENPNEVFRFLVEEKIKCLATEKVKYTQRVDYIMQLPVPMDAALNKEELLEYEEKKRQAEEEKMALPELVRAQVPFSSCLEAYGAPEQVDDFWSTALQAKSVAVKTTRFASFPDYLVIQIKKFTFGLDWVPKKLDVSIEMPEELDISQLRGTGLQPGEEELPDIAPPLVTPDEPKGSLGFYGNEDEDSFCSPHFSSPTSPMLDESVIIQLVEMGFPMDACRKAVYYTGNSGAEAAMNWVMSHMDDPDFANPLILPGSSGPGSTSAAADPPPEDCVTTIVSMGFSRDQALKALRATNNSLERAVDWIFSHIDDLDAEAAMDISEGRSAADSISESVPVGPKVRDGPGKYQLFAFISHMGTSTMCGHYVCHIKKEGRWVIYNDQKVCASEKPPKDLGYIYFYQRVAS
Procedure, shortened: as §1

USP54 = USP54 (UniProt Q70EL1)
Procedure, shortened: as §1

USP7 = USP7 (UniProt Q93009)
USP7, sequence (Q93009 whole entry, looked up): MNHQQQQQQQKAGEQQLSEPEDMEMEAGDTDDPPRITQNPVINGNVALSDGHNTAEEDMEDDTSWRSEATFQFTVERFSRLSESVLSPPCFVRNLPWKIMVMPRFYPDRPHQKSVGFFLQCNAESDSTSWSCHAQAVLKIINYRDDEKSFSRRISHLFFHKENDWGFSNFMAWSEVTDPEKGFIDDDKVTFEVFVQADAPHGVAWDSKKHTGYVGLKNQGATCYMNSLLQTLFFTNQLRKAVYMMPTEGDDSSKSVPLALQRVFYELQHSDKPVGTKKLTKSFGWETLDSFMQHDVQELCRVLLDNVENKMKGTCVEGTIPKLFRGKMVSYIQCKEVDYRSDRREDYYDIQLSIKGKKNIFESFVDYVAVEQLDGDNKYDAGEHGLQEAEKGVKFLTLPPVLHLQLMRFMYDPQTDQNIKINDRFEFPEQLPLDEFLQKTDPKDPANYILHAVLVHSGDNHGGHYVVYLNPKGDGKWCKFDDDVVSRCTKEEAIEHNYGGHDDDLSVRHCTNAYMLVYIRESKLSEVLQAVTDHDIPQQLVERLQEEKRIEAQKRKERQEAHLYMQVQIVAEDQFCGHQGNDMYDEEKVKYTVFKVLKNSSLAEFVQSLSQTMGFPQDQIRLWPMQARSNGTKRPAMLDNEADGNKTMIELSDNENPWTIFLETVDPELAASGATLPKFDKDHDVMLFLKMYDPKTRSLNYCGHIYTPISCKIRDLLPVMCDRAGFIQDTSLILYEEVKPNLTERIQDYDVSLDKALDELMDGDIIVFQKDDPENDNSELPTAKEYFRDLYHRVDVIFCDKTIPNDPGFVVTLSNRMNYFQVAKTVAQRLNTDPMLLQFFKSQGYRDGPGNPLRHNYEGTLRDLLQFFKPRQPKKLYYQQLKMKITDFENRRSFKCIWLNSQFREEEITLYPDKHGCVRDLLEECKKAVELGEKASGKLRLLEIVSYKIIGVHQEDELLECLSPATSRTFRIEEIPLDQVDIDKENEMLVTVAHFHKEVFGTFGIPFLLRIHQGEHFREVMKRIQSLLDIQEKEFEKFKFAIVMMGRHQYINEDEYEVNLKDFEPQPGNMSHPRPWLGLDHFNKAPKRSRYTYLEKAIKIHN
Procedure, shortened: as §1

USP8 = target: T5, USP8 (UniProt P40818)
T5 sequence (whole entry): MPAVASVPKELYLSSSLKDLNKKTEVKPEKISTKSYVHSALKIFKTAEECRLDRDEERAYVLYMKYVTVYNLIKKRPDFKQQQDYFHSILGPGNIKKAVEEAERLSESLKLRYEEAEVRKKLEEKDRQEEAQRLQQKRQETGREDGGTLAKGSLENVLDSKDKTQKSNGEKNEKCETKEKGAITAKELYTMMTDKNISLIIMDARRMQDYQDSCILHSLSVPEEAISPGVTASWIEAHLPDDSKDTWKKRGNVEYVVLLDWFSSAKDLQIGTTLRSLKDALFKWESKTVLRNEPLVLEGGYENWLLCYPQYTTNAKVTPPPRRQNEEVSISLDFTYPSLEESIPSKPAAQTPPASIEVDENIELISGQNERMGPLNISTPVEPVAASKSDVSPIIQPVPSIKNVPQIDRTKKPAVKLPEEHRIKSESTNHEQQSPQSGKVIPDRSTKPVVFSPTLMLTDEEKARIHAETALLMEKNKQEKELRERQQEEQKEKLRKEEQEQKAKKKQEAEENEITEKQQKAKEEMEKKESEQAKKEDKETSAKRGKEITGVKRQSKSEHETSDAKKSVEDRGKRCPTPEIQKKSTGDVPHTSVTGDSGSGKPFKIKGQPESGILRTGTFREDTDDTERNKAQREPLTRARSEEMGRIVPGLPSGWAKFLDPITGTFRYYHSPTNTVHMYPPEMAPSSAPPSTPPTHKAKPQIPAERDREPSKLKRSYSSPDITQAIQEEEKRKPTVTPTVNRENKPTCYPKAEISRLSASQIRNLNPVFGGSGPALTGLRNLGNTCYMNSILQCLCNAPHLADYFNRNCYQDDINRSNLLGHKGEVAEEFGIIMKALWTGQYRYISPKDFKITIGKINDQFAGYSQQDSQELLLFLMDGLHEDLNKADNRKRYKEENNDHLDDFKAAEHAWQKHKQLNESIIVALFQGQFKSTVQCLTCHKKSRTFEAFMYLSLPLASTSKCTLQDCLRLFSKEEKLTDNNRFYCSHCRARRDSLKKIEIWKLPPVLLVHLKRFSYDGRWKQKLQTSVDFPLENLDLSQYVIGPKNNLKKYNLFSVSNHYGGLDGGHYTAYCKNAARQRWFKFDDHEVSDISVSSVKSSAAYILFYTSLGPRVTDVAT
Procedure, shortened: as §1

USP9X = USP9X (UniProt Q93008)
USP9X, sequence (Q93008 whole entry): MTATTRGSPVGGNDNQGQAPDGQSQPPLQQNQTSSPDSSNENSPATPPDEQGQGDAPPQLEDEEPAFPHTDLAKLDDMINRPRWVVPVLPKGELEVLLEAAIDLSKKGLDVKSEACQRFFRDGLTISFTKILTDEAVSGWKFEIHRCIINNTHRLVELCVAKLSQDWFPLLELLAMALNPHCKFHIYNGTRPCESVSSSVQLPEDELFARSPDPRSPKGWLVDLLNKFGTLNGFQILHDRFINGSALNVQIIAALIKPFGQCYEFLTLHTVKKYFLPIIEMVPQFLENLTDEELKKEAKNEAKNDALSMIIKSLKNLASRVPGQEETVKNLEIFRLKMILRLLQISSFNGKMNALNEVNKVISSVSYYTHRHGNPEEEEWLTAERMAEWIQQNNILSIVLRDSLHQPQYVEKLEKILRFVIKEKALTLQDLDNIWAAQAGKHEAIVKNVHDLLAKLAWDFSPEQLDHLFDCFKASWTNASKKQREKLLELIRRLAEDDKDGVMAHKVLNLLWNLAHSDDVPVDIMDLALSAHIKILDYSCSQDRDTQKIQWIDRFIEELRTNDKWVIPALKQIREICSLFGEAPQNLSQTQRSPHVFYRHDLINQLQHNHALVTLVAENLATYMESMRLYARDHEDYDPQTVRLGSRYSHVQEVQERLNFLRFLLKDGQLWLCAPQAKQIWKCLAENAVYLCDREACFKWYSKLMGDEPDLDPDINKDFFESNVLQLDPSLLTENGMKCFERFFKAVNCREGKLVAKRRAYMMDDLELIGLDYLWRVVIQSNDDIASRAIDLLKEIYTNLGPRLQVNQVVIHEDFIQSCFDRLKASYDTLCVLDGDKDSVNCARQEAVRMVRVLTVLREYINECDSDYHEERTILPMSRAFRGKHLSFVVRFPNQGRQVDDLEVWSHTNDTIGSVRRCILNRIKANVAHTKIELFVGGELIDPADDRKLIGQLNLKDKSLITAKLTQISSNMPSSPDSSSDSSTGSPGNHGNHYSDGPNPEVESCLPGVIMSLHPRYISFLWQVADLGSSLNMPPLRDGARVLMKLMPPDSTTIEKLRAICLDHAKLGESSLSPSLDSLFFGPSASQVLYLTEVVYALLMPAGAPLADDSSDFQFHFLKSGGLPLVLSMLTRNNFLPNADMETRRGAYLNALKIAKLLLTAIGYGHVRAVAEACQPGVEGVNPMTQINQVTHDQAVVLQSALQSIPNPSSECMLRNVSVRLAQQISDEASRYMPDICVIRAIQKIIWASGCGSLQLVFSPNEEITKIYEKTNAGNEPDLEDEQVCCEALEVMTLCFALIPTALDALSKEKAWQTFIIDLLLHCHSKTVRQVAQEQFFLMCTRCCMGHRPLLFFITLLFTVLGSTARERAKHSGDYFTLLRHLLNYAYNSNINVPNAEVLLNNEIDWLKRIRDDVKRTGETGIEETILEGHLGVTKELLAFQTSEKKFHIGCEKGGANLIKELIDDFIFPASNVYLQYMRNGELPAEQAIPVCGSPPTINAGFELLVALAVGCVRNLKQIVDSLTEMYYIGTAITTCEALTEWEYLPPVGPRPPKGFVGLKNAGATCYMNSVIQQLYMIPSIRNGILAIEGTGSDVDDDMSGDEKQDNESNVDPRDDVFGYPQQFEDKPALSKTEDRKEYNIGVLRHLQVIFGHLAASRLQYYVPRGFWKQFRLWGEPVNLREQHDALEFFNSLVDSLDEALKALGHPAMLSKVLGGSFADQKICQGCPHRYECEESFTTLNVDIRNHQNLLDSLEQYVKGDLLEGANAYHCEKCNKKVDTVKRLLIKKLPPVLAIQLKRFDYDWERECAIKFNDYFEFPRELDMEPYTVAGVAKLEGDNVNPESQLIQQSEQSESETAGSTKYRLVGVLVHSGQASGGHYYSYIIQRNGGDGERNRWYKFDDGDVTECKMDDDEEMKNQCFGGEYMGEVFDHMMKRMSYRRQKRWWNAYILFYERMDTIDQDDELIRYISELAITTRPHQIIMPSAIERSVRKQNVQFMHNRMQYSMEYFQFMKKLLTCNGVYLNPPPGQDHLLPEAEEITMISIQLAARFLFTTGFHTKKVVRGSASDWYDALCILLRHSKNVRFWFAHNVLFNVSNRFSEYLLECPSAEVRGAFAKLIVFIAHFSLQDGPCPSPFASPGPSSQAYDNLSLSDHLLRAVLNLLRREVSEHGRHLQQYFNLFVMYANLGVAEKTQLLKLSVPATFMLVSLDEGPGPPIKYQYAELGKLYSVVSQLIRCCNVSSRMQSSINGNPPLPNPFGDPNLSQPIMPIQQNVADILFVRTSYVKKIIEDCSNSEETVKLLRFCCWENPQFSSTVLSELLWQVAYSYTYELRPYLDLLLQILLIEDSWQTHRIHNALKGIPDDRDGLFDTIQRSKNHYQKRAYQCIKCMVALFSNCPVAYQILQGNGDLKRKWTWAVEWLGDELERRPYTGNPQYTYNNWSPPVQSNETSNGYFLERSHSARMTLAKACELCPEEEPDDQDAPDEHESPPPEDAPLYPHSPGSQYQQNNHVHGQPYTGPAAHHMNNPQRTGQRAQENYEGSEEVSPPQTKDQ
Procedure, shortened: as §1

UniProt O00487 = target: UniProt O00487
UniProt O00487, sequence (O00487 whole entry): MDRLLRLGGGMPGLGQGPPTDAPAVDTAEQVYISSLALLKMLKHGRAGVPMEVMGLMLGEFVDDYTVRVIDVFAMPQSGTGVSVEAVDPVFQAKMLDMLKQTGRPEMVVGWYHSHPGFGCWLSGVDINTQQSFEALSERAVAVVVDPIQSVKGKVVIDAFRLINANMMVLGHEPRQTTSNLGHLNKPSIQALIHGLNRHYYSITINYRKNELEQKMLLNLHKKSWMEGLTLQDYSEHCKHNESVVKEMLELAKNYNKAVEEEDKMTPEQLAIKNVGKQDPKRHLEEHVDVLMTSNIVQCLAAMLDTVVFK
Procedure, shortened: as §1

Measured: log2 ratio of Biotin-Ahx-Ub-VS probe labelling

C/C(=C\CNC(=O)CCl)c1cnn(C)c1.Cl
inactive: USP42 0.377 | USP46 -0.21 | USP47 -0.51 | USP48 -0.224 | USP5 -0.543 | USP54 -0.0188 | USP7 -0.224 | USP8 0.115 | USP9X -0.138 | UniProt O00487 -0.0232
